FEN1 inh: inhibitors of human flap endonuclease 1; P39748; Recombinant FEN1 flap cleavage, fluorescence, 15 min; Potency, µM (series often up to 114 µM), most hits filed as inhibitors; 0.35% of 390,000 active; AID 588795; further: nearly all actives have a fitted effect of over 65% in size
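FEN1 at 10 nM, compound pretreatment for 15 min (room temperature), 50 nM final substrate to initiate; endpoint reads at 0 and 15 min; DMSO-only plates used as vehicle background.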
Pol kappa inh: inhibitors of human DNA polymerase kappa; Q9UBT6; purified Pol kappa, fluorescent DNA synthesis assay, 10 min; Potency, µM (doses to about 107 µM), actives largely listed as inhibitors; 0.53% of 400,000 active; AID 588579
Target sequence (Q9UBT6 whole entry, looked up): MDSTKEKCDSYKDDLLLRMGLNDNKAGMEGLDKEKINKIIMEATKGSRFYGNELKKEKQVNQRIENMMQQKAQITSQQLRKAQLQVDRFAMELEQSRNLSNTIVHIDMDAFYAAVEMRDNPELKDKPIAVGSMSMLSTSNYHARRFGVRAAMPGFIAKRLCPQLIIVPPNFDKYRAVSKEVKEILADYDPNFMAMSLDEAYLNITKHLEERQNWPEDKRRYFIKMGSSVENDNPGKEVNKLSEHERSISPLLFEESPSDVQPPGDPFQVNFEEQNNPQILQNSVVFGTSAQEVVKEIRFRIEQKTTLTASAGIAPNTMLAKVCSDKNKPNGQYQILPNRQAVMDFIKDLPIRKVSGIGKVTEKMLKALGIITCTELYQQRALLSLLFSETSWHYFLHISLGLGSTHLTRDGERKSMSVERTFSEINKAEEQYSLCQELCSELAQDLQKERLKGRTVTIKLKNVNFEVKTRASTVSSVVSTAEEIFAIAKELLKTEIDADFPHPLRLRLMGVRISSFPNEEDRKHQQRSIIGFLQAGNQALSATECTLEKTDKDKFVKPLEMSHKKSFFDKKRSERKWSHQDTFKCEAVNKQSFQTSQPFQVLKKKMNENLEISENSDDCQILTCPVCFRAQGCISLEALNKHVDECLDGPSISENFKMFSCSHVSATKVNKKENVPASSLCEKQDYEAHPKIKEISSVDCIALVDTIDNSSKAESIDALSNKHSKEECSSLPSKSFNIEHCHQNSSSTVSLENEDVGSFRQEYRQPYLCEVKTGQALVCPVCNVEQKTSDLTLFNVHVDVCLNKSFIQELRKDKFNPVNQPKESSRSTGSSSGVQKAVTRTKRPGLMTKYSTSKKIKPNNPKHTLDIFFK
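Fluorescent qHTS in 1536-well format: enzyme (10 nM) and compound sat 15 min at room temperature before 50 nM substrate (final) was added. Signal taken at 0 and 10 min; no-enzyme buffer wells were negative controls.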
POLB inh: DNA polymerase beta (human) inhibition. 1.3% of 340,000 active. Pol beta primer extension/strand displacement, fluorescence kinetic. Potency, µM (highest dose often 114 µM), usual class: inhibitors. P06746
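Reaction started by 50 nM substrate onto compound-treated Pol beta (10 nM, 15 min preincubation, room temperature); plates read at 0 min and 10 min. Normalized concentration-effect data fitted by four-parameter Hill equation.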
Pol iota inh: blocks human DNA polymerase iota activity; Q9UNA4; Pol iota fluorescent replication assay, 10 min; Potency, µM (series often up to 115 µM), actives largely listed as inhibitors; 1% of 390,000 active
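Fluorescent replication assay read twice, at 0 min and 10 min after adding 50 nM (final) substrate. Enzyme (10 nM) and compounds were first incubated 15 min at room temperature; enzyme-free buffer wells were negative controls.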
Pol eta inh: blocks human DNA polymerase eta activity; Q9Y253; recombinant Pol eta, fluorescent DNA replication assay; Potency, µM (series often up to 114 µM), hits mostly inhibitors; 1.2% of 390,000 active
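Fluorescent replication assay: 50 nM final substrate added after a 15 min room-temperature compound preincubation with 10 nM enzyme. Signal taken at 0 min and again at 10 min.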
WRN helicase inh: blocks human WRN helicase; Q14191; WRN helicase unwinding, fluorescent forked duplex, kinetic; Potency, µM (series often up to 114 µM), most hits filed as inhibitors; 0.46% of 360,000 active; AID 651768; further: nearly all actives have a fitted effect of over 55% in size
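WRN at 20 nM final preincubated with compound 15 min at room temperature; reaction started with 100 nM fluorophore/quencher forked duplex oligonucleotide and 2 mM ATP final. Unwinding followed kinetically by red fluorescence (ex 525, em 598 nm).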
Hits are given with their value; - = inactive; ? = inconclusive; . = no result shown; ! = repeats disagree; [ ] = another dose, or the depositor's remark. Rows were chosen to be rich in hits. Some 2.4% of all compounds tested hit in one or more screens of this group. The call rests on the fitted dose curve; in most records, active means well fitted curve in the direction sought with a large enough effect; inconclusive means small, poorly fitted or top-dose-only effect, or another doubt; inactive means no such curve, though single readings can be large; an effect the other way counts as inactive or inconclusive.

SMILES	FEN1 inh	Pol kappa inh	POLB inh	Pol iota inh	Pol eta inh	WRN helicase inh
O=C(Nc1ccc(S(=O)(=O)Nc2nccs2)cc1)c1ccc(N2C(=O)c3ccccc3C2=O)cc1	-	?	22.4µM	70.8µM	?	-
O=C(/C=C/c1ccccc1)NCc1ccco1	-	-	-	-	-	-
COC(=O)CCCc1nc2ccccc2s1	-	-	-	-	-	-
C=CC[C@@H]1[C@H](O)CC[C@@]2(C)[C@H]1CC[C@@H]1[C@@H]2CC[C@]2(C)C([C@H](C)CCCC(C)C)CC[C@@H]12 (stereo partly specified)	.	-[19.4 µM]	.	.	.	.
CCOC(=O)c1c(NC(=O)C2CCCO2)sc(C(=O)OC(C)(C)C)c1C (stereo unspecified)	-	-	-	-	-	-
COc1ccccc1-n1c(SCC(=O)Nc2ccccc2C)nc(O)cc1=O	-	-	-	56µM	-	-
Cc1cc(C)cc(NC(=O)CSc2cc(C)[nH]c(=O)n2)c1	-	-	-	-	-	.
CC(=O)OCOC(=O)CNc1ccccc1OCCOc1ccccc1NCC(=O)OCOC(C)=O	.	-[12 µM]	.	.	.	.
CCOC(=O)c1ccc(N2C(=O)c3n[nH]c(-c4cccs4)c3C2c2cccc(OC)c2)cc1 (stereo unspecified)	-	-	-	-	-	.
CC(C)=C1C(=O)NN(c2ccc(C)c(Cl)c2)C1=O	-	?	?	79.4µM	-	-
CC(=O)c1ccc(S(=O)(=O)Nc2ccc(C(=O)N(C)CC(=O)Nc3cccc(C)c3C)cc2)cc1	-	?	.	?	31.6µM	-[11.6 µM]
CCOC(=O)/C=C/c1ccc2c(c1)S(=O)(=O)N(C1CCCC1)[C@H]2CC(=O)OCC	?	-	.	-	.	.
Cc1ccc(C)c(OCCC(=O)OCC(=O)N2c3ccccc3NC(=O)C2(C)C)c1	-	-	.	?	-	-
Cc1ccc(-c2[nH]c3c(c2-c2c(-n4cccc4)n(C)c(=O)[nH]c2=O)c(=O)[nH]c(=O)n3C)cc1	-	-	-	-	?	.
Nc1c(C(=O)N/N=C/c2ccc(Cl)cc2)cnn1-c1ccccc1	-	-	-	-	-	-
Cc1ccc(C(=O)Nc2ccc(O)c(C(=O)O)c2)o1	-	-	?	-	14.1µM	-[11.6 µM]
COc1cc2c(NC3CCN(C)CC3)nc(N3CCCN(C)CC3)nc2cc1OCCCN(C)C	22.4µM	-	.	?	.	.
O=c1[nH]sc2ccccc12	?	-	-	25.1µM	-	31.6µM
CCOC(=O)CCc1c(C)nc2cc(-c3cc(OC)cc(OC)c3)[nH]n2c1=O	-	-	28.2µM	-	-	.
O=C(Cc1ccc(F)cc1)NO	-	-	.	-	.	.
Cc1ccnc(NC(=O)CCC(=O)c2cccs2)c1	-	?	.	20µM	?	-
COC1=C/C(=C/c2c(N)n3nc(CC(=O)N4CCCCC4)sc3nc2=O)C=CC1=O	-	?	-	?	50µM	-
O=c1c2cc(F)ccc2sn1-c1ccccc1	79.4µM	-	.	-	-	-
O=C(CCn1cnc2ccccc2c1=O)NCc1ccccc1Cl	-	-	-	-	-	.
CCOC1CCCC(n2cnc3c(=S)nc[nH]c32)O1 (stereo unspecified)	-	-	.	?	18µM	-[11.6 µM]
SMILES	FEN1 inh	Pol kappa inh	POLB inh	Pol iota inh	Pol eta inh	WRN helicase inh
Cc1ccc(-c2nc3cccc(C)n3c2Nc2ccc(F)cc2)o1	-	-	.	-	.	.
Cc1cc(SCc2ccc([N+](=O)[O-])cc2)nc(=O)[nH]1	-	-	?	-	25.1µM	-[11.6 µM]
COc1ccc(-c2cc3nc4ccccc4n3c(N)c2C#N)cc1	-	-	4µM	-	-	-
CCC(=O)c1ccc(OCC(=O)N2CCN(S(=O)(=O)c3ccc(Cl)s3)CC2)cc1	-	?	.	?	44.7µM	-
COc1cccc(/C=C/c2nc3ccccc3nc2/C=C/c2cccc(OC)c2OC)c1OC	-	-	.	-	.	.
CSc1cccc(NC(=O)CN(Cc2ccc(Cl)cc2)S(C)(=O)=O)c1	-	-	-	89µM	-	-
Cc1cc(C)n2c(Nc3ccccc3)c(-c3ccc(C)o3)nc2n1	-	-	.	-	.	.
O=C(O)c1cc(N/N=C/c2ccc3c(c2)OCCO3)ccc1Cl	-	?	?	?	25.1µM	-
CCOc1cccc(C2C=C(c3ccc4c(c3)OCO4)NC(c3ccc(Cl)cc3)N2)c1O (stereo unspecified)	-	-	.	-	.	.
C=CCOC(=O)C(=O)/C=C/c1ccc2c(c1)Cc1ccccc1-2	-	-	-	13µM	-	-
Cc1ccn2c(NCc3ccco3)c(-c3ccccc3)nc2c1	-	-	.	?	.	.
C(=C\c1ccco1)/c1ccc2ccccc2n1	-	?	10µM	?	-	-
COc1cc2ccc(=O)oc2cc1OCC(O)C(C)(C)O (stereo unspecified)	-	?	35µM	?	-	-
NC(=O)[C@@H]1CCCN1C(=O)C(Cc1cnc[nH]1)NC(=O)C1CCC(=O)N1 (stereo partly specified)	.	-	.	.	.	.
COc1ccc(CN2CC[C@H]3C=CC[C@@H](C(=O)N4CCN(c5ccccc5)CC4)[C@H]3C2=O)cc1OC	-	-	.	-	.	.
Cc1cccc2cc(-c3nc4ccc(C(=O)O)cc4[nH]3)c(=O)oc12	-	?	?	?	22µM	-
Cc1cc(N)ccc1-n1c(C)ccc1C	-	-	-	-	-	-
Cc1ccc(-c2csc(N3N=C(c4ccccc4)/C(=C\c4ccc(N(C)C)cc4)C3=O)n2)cc1	.	.	50µM	.	.	.
O=C(CNC(=O)Cc1ccccc1)N=Nc1c(O)[nH]c2ccccc12	-	-	-	-	-	-
O=C1OC(c2ccc(F)cc2)=C/C1=C\c1ccc([N+](=O)[O-])o1	.	.	7.1µM	.	.	.
O=C(O)/C=C/C(=O)Nc1ccc(Oc2ccc(NC(=O)/C=C/C(=O)O)cc2)cc1	.	.	39.8µM	.	.	.
CC1(NC(=O)/C=C/c2nc3ccccc3s2)CCS(=O)(=O)C1 (stereo unspecified)	-	79.4µM	.	39.8µM	50.1µM	-[11.6 µM]
